Data published in PubChem BioAssay.
Activity calls are given as the source filed them.

Assays:
[1] = tested on: PRMT1 (protein arginine N-methyltransferase 1); assay: PRMT1 binders on small-molecule microarrays, primary screen, biochemical, small-molecule microarray, 635 nm fluorescence (AID 1088); conditions: small-molecule microarray binding, higher = more signal;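 also: binding of Prmt1 protein to compounds spotted on small-molecule microarray slides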
[2] = yeast growth modulation, basal conditions, primary screen, YJM789 clinical isolate, OD600, 24 h (AID 1089);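 also: growth of clinical yeast isolate S. cerevisiae YJM 789 seeded 1000 cells per well; test concentration not given here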; conditions: S. cerevisiae YJM789 growth, higher = more signal, called active from +8 up or from −8 down
[3] = fission yeast growth modulation, primary screen, strain 972, OD600, 24 h, no modulator (AID 1090);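 also: basal condition with compound alone and no growth modifier present; test concentration not given here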; conditions: S. pombe 972 growth, higher = more signal, called active from +8 up or from −8 down
[4] = S. cerevisiae growth modulation with rapamycin, primary screen, strain BY4716, OD600, 96 h (AID 1091); conditions: higher = more signal, called active from +8 up or from −8 down; also: test concentration not given here
[5] = target: Torsin-1A-interacting protein 2 (Homo sapiens) (UniProt Q8NFQ8); assay: LULL1 binders on small-molecule microarray, primary screen, cell lysate, human LULL1 lysate, 635/667 nm fluorescence (AID 1092); conditions: hLULL1 lysate binding, 635 nm fluorescence, higher = more signal;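 also: probe is lysate of COS7 cells overexpressing human LULL1; score merges per-feature 667 nm fluorescence with signal-to-noise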
Torsin-1A-interacting protein 2 (Homo sapiens), sequence (Q8NFQ8 whole entry, looked up): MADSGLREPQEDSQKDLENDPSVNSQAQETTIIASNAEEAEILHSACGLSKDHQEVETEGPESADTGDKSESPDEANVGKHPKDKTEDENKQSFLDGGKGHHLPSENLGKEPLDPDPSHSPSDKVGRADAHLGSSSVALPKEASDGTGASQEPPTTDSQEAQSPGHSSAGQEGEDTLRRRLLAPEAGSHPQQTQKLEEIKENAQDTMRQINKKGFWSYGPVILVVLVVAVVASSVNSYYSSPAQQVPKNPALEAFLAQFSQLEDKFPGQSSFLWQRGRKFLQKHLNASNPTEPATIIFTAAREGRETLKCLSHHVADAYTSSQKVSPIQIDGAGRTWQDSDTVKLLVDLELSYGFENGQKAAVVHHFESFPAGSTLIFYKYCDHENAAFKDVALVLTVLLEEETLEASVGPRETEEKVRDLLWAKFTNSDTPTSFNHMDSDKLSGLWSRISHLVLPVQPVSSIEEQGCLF

[6] = E. coli growth modulation, two-sided OD650, primary screen, E. coli filamentation project, strain DRC41, 24 h (AID 1093); conditions: OD650, 24 h, higher = more signal, called active from +8 up or from −8 down;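 also: MC1000 strain lacking acrAB efflux and sulA so SOS filamentation is blocked; test concentration not given here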
[7] = small-molecule microarray binders of probe aLefty2, primary screen, biochemical, biotinylated probe, 635/667 nm fluorescence (AID 1094); conditions: higher = more signal;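 also: score merges spot fluorescence near 667 nm with spot signal-to-noise ratio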
[8] = tested on: Noggin (protein binding on small-molecule microarray); assay: Noggin binders on small-molecule microarray, primary screen, biochemical, 635/667 nm fluorescence (AID 1095); conditions: 635 nm fluorescence, higher = more signal;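 also: score merges 667 nm feature fluorescence with signal to noise over triplicate slides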
[9] = target: Neurogenic locus notch homolog protein 3 (Homo sapiens) (UniProt Q9UM47); assay: NOTCH3 binders on small-molecule microarray, primary screen, biochemical, 635/667 nm fluorescence (AID 1096); conditions: NOTCH3 binding, 635 nm fluorescence, higher = more signal
Neurogenic locus notch homolog protein 3 (Homo sapiens), sequence (Q9UM47 whole entry, looked up): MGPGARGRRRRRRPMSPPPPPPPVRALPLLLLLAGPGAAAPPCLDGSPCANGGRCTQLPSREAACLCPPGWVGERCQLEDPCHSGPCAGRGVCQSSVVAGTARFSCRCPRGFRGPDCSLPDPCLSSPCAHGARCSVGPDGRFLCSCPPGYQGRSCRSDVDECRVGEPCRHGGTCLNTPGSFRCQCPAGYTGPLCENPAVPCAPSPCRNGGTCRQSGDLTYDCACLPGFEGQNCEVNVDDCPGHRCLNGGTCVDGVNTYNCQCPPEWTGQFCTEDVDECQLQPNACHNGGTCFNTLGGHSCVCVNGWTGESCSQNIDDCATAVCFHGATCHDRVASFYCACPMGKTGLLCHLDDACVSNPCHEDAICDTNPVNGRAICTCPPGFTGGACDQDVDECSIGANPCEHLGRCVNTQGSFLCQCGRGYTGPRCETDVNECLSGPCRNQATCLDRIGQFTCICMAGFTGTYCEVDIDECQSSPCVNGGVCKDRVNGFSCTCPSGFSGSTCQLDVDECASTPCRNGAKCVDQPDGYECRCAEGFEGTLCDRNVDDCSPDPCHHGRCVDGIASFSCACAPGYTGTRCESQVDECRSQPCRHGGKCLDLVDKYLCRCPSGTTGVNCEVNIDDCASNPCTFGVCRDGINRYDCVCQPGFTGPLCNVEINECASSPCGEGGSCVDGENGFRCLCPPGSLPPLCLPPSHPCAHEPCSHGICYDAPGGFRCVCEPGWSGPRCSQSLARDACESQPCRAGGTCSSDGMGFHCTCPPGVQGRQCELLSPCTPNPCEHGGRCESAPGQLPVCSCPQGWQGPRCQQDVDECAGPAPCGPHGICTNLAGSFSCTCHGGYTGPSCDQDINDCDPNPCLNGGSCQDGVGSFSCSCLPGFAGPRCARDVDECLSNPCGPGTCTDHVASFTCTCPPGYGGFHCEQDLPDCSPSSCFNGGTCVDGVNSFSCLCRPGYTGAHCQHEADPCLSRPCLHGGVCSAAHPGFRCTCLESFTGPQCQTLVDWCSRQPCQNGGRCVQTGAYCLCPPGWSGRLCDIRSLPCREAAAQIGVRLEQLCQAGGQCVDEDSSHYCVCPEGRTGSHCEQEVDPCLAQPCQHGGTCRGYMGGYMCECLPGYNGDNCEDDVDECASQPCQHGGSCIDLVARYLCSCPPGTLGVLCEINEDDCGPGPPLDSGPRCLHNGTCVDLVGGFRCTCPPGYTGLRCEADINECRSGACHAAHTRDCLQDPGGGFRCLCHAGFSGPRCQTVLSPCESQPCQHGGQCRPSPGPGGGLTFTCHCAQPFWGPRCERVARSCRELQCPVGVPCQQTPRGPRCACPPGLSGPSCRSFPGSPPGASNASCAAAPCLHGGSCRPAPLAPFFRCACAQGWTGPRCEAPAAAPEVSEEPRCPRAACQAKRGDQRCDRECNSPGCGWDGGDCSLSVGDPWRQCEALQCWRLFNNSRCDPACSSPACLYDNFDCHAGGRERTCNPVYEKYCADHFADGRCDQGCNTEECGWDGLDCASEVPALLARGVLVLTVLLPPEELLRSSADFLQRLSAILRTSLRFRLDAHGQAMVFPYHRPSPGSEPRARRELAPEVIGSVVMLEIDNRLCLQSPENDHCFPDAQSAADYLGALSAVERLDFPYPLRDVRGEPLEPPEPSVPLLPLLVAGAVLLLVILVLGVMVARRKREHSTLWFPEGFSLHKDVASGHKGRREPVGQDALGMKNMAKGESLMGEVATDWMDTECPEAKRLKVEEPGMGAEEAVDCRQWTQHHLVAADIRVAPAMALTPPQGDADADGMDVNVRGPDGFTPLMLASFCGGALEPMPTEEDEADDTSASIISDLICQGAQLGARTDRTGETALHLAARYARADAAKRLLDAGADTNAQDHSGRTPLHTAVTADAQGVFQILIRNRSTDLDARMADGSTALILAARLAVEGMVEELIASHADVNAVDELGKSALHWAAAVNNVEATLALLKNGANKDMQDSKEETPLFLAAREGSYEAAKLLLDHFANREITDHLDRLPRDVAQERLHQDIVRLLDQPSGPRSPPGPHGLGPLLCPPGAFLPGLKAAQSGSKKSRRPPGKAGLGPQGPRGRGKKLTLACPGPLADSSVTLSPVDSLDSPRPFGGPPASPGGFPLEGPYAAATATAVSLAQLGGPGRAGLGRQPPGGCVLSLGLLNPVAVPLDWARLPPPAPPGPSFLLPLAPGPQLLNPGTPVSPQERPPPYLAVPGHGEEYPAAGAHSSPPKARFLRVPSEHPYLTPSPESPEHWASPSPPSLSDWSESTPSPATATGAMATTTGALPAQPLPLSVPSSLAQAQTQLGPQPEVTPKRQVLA

[10] = small-molecule microarray binders of probe aEGFR, primary screen, biochemical, biotinylated probe, 635/667 nm fluorescence (AID 1097); conditions: higher = more signal;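 also: probe is a biotinylated anti-EGFR antibody binding compounds printed on slides; score combines fluorescence near 667 nm and signal to noise of each spot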
[11] = tested on: Plasmodium falciparum Sir2 (PF13_0152, Sir2A); assay: pfSir2 binders on small-molecule microarrays, primary screen, biochemical, small-molecule microarray, 635 nm fluorescence (AID 1098); conditions: small-molecule microarray binding, fluorescence 635 nm; higher = more signal;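 also: score merges spot fluorescence intensity with its signal-to-noise ratio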
[12] = small-molecule microarray binders of probe aDKK1, primary screen, biochemical, biotinylated probe, 635/667 nm fluorescence (AID 1099); conditions: higher = more signal;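 also: score merges 667nm spot fluorescence with signal to noise across triplicate slides; reference of the scale not given here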
[13] = small-molecule microarray binders of probe aCHRDL2, primary screen, biochemical, biotinylated probe, 635/667 nm fluorescence (AID 1100); conditions: higher = more signal
[14] = splicing luciferase reporter signal modulators, primary screen, spliceosome inhibition project, cell-based, HEK293, splice +/- reporter (AID 1101); conditions: luminescence, 24 h, higher = more signal, called active from +8 up or from −8 down;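 also: HEK293 cells carrying a splicing-competent luciferase reporter gene; test concentration not given here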
[15] = target: Fibroblast growth factor 10 (Homo sapiens) (UniProt O15520); assay: FGF10 binders on small-molecule microarrays, primary screen, biochemical, small-molecule microarray, 635 nm fluorescence (AID 1102); conditions: FGF10 binding, fluorescence 635 nm, higher = more signal
Fibroblast growth factor 10 (Homo sapiens), sequence (O15520 whole entry, looked up): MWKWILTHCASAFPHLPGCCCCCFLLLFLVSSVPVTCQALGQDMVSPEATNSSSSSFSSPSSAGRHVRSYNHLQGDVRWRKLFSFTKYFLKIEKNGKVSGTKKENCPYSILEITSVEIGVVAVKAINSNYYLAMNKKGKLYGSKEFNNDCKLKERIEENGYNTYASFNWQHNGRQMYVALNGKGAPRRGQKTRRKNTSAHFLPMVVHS

[16] = tested on: glycogen synthase kinase-3 (GSK3A per assay name; protocol says GSK3B); assay: GSK3 binders on small-molecule microarrays, primary screen, biochemical, small-molecule microarray, 635 nm fluorescence, GSK3A (AID 1103); conditions: small-molecule microarray binding, fluorescence 635 nm; higher = more signal; also: the record names both GSK3A and GSK3B
[17] = target: Epidermal growth factor receptor (Homo sapiens) (UniProt P00533); assay: EGFR binders on small-molecule microarrays, primary screen, biochemical, small-molecule microarray, 635 nm fluorescence (AID 1104); conditions: EGFR binding, higher = more signal;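 also: score merges 667 nm emission intensity with spot signal to noise over triplicate slides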
Epidermal growth factor receptor (Homo sapiens), sequence (P00533 whole entry, looked up): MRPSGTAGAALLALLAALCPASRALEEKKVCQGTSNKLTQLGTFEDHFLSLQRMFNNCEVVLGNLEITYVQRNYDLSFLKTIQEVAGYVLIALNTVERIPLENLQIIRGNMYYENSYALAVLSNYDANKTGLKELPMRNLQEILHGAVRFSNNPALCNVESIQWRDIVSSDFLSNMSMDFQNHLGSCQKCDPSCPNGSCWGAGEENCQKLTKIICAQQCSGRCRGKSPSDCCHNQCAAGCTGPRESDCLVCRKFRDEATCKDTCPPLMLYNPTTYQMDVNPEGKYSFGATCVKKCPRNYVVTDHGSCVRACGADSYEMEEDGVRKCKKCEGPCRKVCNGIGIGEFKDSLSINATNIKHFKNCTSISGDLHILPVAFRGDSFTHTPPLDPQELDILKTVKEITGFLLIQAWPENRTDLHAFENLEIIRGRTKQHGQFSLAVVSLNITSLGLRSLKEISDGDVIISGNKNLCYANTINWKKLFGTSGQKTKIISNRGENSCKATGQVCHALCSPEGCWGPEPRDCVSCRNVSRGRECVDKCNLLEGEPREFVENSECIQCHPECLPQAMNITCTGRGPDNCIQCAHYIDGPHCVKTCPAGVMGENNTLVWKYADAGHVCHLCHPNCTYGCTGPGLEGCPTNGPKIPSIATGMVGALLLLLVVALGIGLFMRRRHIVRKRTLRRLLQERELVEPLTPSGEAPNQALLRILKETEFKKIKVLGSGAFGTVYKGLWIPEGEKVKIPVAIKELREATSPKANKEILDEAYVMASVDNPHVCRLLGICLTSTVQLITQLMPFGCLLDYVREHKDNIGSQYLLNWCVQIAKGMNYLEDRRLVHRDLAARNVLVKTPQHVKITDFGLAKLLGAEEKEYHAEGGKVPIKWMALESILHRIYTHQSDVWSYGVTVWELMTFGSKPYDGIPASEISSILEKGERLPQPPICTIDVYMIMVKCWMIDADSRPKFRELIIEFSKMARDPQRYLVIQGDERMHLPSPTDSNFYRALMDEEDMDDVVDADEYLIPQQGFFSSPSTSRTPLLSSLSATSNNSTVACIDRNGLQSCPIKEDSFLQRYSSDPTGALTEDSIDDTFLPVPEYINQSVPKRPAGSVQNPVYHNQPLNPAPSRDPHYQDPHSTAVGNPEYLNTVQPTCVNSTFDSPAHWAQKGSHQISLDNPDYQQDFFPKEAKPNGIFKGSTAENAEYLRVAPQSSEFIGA

[18] = target: Follistatin-related protein 3 (Homo sapiens) (UniProt O95633); assay: FSTL3 binders on small-molecule microarrays, primary screen, biochemical, small-molecule microarray, 635 nm fluorescence (AID 1105); conditions: FSTL3 binding, higher = more signal;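 also: score merges emission near 667 nm and signal to noise per printed spot across three slides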
Follistatin-related protein 3 (Homo sapiens), sequence (O95633 whole entry, looked up): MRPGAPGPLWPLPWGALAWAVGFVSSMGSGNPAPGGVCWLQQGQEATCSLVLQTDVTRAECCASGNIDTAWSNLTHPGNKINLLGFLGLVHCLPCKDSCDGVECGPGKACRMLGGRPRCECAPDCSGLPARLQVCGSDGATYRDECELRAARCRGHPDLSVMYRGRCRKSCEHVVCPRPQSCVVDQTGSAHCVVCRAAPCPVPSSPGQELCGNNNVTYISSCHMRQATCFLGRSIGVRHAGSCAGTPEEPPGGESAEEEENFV

[19] = target: Dickkopf-related protein 1 (Homo sapiens) (UniProt O94907); assay: DKK1 binders on small-molecule microarrays, primary screen, biochemical, small-molecule microarray, 635 nm fluorescence scan (AID 1106); conditions: DKK1 binding, higher = more signal;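 also: score merges emission near 667 nm with signal to noise over three replicate slides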
Dickkopf-related protein 1 (Homo sapiens), sequence (O94907 whole entry, looked up): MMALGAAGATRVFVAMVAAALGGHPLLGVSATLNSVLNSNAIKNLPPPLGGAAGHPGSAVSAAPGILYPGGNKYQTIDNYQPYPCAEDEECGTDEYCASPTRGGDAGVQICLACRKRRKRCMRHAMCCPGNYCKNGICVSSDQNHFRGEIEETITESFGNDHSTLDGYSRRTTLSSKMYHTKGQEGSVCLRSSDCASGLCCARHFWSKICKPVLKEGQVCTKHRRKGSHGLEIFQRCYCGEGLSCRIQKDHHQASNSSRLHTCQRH

[20] = tested on: Inhibin beta A chain (activin A); assay: INHBA (activin A) binders on microarrays, primary screen, biochemical, small-molecule microarray, 635 nm fluorescence scan (AID 1107); conditions: small-molecule microarray binding, higher = more signal;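 also: mouse activin A protein probed at 4.33 µg/mL on printed slides; score merges bound-protein fluorescence near 667 nm with spot signal-to-noise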

| Structure (SMILES) | composite z-score [1] | z-score [2] | z-score [3] | z-score [4] | composite z-score [5] | z-score [6] | composite z-score [7] | composite z-score [8] | composite z-score [9] | composite z-score [10] | composite z-score [11] | composite z-score [12] | composite z-score [13] | z-score [14] | composite z-score [15] | composite z-score [16] | composite z-score [17] | composite z-score [18] | composite z-score [19] | composite z-score [20] |
| --- | --- | --- | --- | --- | --- | --- | --- | --- | --- | --- | --- | --- | --- | --- | --- | --- | --- | --- | --- | --- |
| CCCC[C@@H](O)C1=C(COc2ccccc2)C[C@H]2C(=O)N(C)C(=O)[C@H]2[C@H]1CO | 0.129 | -2.42 (inactive) | -1.79 (inactive) | -0.561 (inactive) | -0.988 | 1.31 (inactive) | -0.247 | 0.273 | -0.242 | -0.225 | 0.119 | -0.423 | -0.575 | -1.3 (inactive) | -0.0816 | -0.0425 | -0.333 | -0.0008 | -0.0034 | 0.799 |
| O=c1n(-c2ccccc2)c(=O)n2n1CC(COc1ccccc1)=C([C@H](O)CCc1ccccc1)[C@@H]2CO | 0.17 | -1.33 (inactive) | -1.79 (inactive) | -0.868 (inactive) | -0.173 | 2.68 (inactive) | -0.153 | 0.701 | -0.196 | -0.08 | -0.0946 | -0.342 | -0.313 | -1.54 (inactive) | 0.692 | -0.0688 | 0.0867 | 0.0711 | 0.291 | 1.03 |
| O=C1OCC=C[C@H]2OC34C=CCN(Cn5nnc6ccccc65)C(=O)[C@H]3N(CCCO)C(=O)[C@@H]4[C@@H]12 (stereo not given in full) | -0.169 | 0.465 (inactive) | -0.883 (inactive) | -0.437 (inactive) | 0.433 | 1.93 (inactive) | -0.217 | -0.2 | -0.579 | -0.356 | -0.0241 | -0.0481 | 0.368 | -1.26 (inactive) | -0.21 | -1.08 | -0.577 | -1.39 | -0.448 | 0.839 |
| COC(=O)c1c2oc(c1C(=O)OC)C(=O)N(Cc1ccccc1)Cc1cn(nn1)C[C@H](Cc1ccccc1)NC(=O)N[C@H](CO)CC2 | 0.707 | -3.16 (inactive) | -1.15 (inactive) | 0.0108 (inactive) | 1.69 | 0.101 (inactive) | -0.256 | 0.698 | 0.43 | -0.11 | 0.909 | -0.0239 | -0.342 | -2.12 (inactive) | 0.247 | 0.278 | 0.0933 | 0.111 | -0.0193 | 0.0809 |
| COc1ccc(-c2cc3c(c(CCc4ccccc4)n2)[Si](C(C)C)(C(C)C)OC3)cn1 | -0.876 | 0.275 (inactive) | -0.726 (inactive) | 0.333 (inactive) | 0.781 | -0.43 (inactive) | -0.248 | 0.325 | 0.312 | -0.0828 | -0.311 | -0.128 | -0.185 | -0.0496 (inactive) | -0.121 | -0.926 | 0.168 | 0.282 | 0.0275 | 0.529 |
| C=C(/C(=C/C[C@H](OC(=O)c1ccncc1)c1ccc(CO)o1)c1cc(C(=O)OC)ccc1OC)C(C)C | 1.44 | -0.0096 (inactive) | -0.515 (inactive) | -0.38 (inactive) | 1.6 | 0.425 (inactive) | -0.116 | 0.424 | 1.02 | -0.0902 | 0.805 | -0.0125 | -0.0735 | 0.174 (inactive) | 0.909 | 0.851 | 0.0286 | 0.752 | 0.667 | 1.04 |
| CC1CC/C=C\[C@H]2OC34C=CCN(c5ccc(Cl)cc5)C(=O)[C@H]3N(CCCCCO)C(=O)[C@]4(C)C2C(=O)O1 (stereo not given in full) | -0.318 | 0.184 (inactive) | 0.177 (inactive) | -0.166 (inactive) | -1 | -0.367 (inactive) | -0.233 | -1.33 | -0.394 | -0.302 | 0.925 | -0.153 | 0.648 | 0.4 (inactive) | -1.04 | -0.798 | -1.24 | -0.888 | -1.98 | -0.497 |
| CN1C(=O)C2C=CC(C(O)c3ccccn3)N(N(c3ccccc3)c3ccccc3)C2C1=O (stereo not given) | 0.412 | 1.13 (inactive) | 0.863 (inactive) | 0.491 (inactive) | 1.87 | -0.828 (inactive) | 0.235 | -0.112 | -0.343 | 0.0353 | 1.44 | -0.16 | 0.711 | 0.527 (inactive) | 0.62 | 0.19 | 0.22 | 0.273 | -0.0644 | 0.79 |
| Cc1cc(C)c(C(O)C2C=CC3C(=O)NC(=O)C3N2Nc2ccc(Cl)cc2Cl)c(C)c1 (stereo not given) | 1.2 | -1.67 (inactive) | -3.28 (inactive) | 2.14 (inactive) | 3.42 | -2.14 (inactive) | 0.114 | 0.364 | 0.874 | -0.0581 | 0.651 | 0.639 | 1.2 | 0.465 (inactive) | 0.871 | 0.753 | 0.253 | 0.95 | -0.0057 | 1.31 |
| Cc1ccc(S[C@]2(C(=O)NCCCN(C)C)CC(=O)N(C3CCCCC3)[C@@H]2c2ccc(CO)cc2)cc1 | -0.0316 | -0.96 (inactive) | -2.22 (inactive) | -0.655 (inactive) | 0.555 | 0.457 (inactive) | 0.0321 | -0.561 | -0.662 | -0.106 | -0.0346 | 0.348 | 0.893 | 0.104 (inactive) | -0.89 | -0.464 | -0.674 | -0.811 | -0.774 | 0.83 |
